Key:
Conditions in all cases: concentration: 1 μM, replicates: in singlicate; n = 1
ERK4 = system: T1, ERK4
T1 construct: gene MAPK4

ERK5 = system: T2, ERK5
T2 construct: gene MAPK7

ERK8 = system: T3, ERK8
T3 construct: gene MAPK15

ERN1 = system: ERN1
FAK = system: T4, FAK
T4 construct: gene PTK2

FER = system: FER
FES = system: FES
FGFR1 = system: FGFR1
FGFR2 = system: FGFR2
FGFR3 = system: FGFR3
FGFR4 = system: FGFR4
FGR = system: FGR
FLT1 = system: FLT1
FLT3-autoinhibited = system: FLT3-autoinhibited
FLT3 = system: FLT3
FLT4 = system: FLT4
FRK = system: FRK
FYN = system: FYN
GAK = system: GAK
GCN2(Kin.Dom.2,S808G) = system: T5, GCN2(Kin.Dom.2,S808G)
T5 construct: gene EIF2AK4
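Also: KINOMEscan kinase panel screen.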

Compound | %Inh (ERK4) [%] | %Inh (ERK5) [%] | %Inh (ERK8) [%] | %Inh (ERN1) [%] | %Inh (FAK) [%] | %Inh (FER) [%] | %Inh (FES) [%] | %Inh (FGFR1) [%] | %Inh (FGFR2) [%] | %Inh (FGFR3) [%] | %Inh (FGFR4) [%] | %Inh (FGR) [%] | %Inh (FLT1) [%] | %Inh (FLT3-autoinhibited) [%] | %Inh (FLT3) [%] | %Inh (FLT4) [%] | %Inh (FRK) [%] | %Inh (FYN) [%] | %Inh (GAK) [%] | %Inh (GCN2(Kin.Dom.2,S808G)) [%]
NC(=O)c1sc(-n2cnc3ccccc32)cc1OCc1ccccc1F [GSK1024306] | 0 | 0 | 26 | 0 | 0 | 20 | 0 | 0 | 0 | 4 | 19 | 0 | 40 | 2 | 0 | 27 | 11 | 24 | 24 | 0
Cn1ccc2ncnc(Nc3ccc(Oc4cccc(Cl)c4)c(Cl)c3)c21 | 25 | 22 | 0 | 48 | 0 | 0 | 8 | 1 | 6 | 1 | 0 | 0 | 0 | 17 | 0 | 18 | 4 | 1 | 0 | 28
Nc1nc(-c2ccc3c(N)n[nH]c3c2)cc(N2CCCCC2)n1 [GSK2228768] | 2 | 0 | 0 | 7 | 0 | 10 | 0 | 0 | 0 | 0 | 0 | 12 | 24 | 0 | 0 | 1 | 0 | 18 | 0 | 0
O=C(c1ccc(-c2cc(-c3c[nH]nc3-c3ccccn3)ccn2)cc1)N1CCCC1 [GW792479] | 0 | 23 | 0 | 0 | 47 | 0 | 5 | 3 | 1 | 3 | 0 | 17 | 18 | 0 | 8 | 0 | 0 | 5 | 33 | 0
Nc1n[nH]c2nnc(-c3ccccc3)cc12 [SB-517389] | 30 | 0 | 18 | 3 | 0 | 0 | 0 | 0 | 5 | 11 | 14 | 29 | 12 | 1 | 0 | 0 | 6 | 28 | 10 | 10
Cl.Cn1ccc(-c2cccc(Nc3ccnc4cc(-c5nccs5)ccc34)c2)n1 [GW525701] | 9 | 0 | 0 | 0 | 0 | 8 | 22 | 0 | 0 | 11 | 0 | 53 | 0 | 0 | 0 | 7 | 0 | 3 | 19 | 0
OCCOCCn1ccc2ncnc(Nc3ccc(Oc4cccc(Cl)c4)c(Cl)c3)c21 | 0 | 0 | 0 | 0 | 0 | 24 | 6 | 27 | 0 | 0 | 0 | 2 | 0 | 0 | 0 | 0 | 0 | 0 | 0 | 0
COc1ccc(NC(=O)c2ccc(-c3cc(-c4nnc(C)o4)ccc3C)cc2)cc1 [GW595885] | 0 | 0 | 0 | 0 | 0 | 6 | 0 | 0 | 0 | 16 | 0 | 10 | 19 | 0 | 0 | 0 | 10 | 6 | 0 | 14
CCC(CC)(CC)n1cnc2c(N)ncnc21 [SKF-97620] | 0 | 0 | 1 | 26 | 0 | 0 | 10 | 17 | 100 | 0 | 4 | 4 | 4 | 19 | 11 | 0 | 23 | 7 | 3 | 0
O=c1cc(N2CCOCC2)nc2n(Cc3cccc(Cl)c3)ccn12 [GSK2296823] | 7 | 0 | 38 | 0 | 0 | 3 | 0 | 0 | 14 | 24 | 5 | 15 | 19 | 14 | 0 | 1 | 7 | 0 | 2 | 0
FC(F)(F)c1cc(Nc2nccc(-c3c(-c4ccc(Cl)cc4)nn4ncccc34)n2)ccc1Cl [GW829351] | 0 | 0 | 0 | 0 | 0 | 0 | 0 | 0 | 0 | 0 | 0 | 0 | 0 | 0 | 0 | 0 | 0 | 0 | 0 | 0
Cl.O=S(=O)(c1cccc(F)c1)c1ccc(Nc2ncnc3cc(Br)sc23)cc1Cl [GSK306886] | 44 | 4 | 0 | 11 | 0 | 14 | 13 | 0 | 0 | 16 | 30 | 24 | 20 | 0 | 0 | 98.1 | 0 | 41 | 3 | 0
Fc1cccc(COc2ccc(Nc3ncnc4cc[nH]c34)cc2Cl)c1 | 9 | 0 | 7 | 35 | 11 | 31 | 21 | 14 | 8 | 10 | 11 | 18 | 6 | 16 | 0 | 0 | 21 | 13 | 14 | 0
CNc1nccc(-c2c(-c3ccc(F)cc3)ncn2C2CCN(C)CC2)n1 [SB-222903] | 0 | 9 | 6 | 0 | 43 | 0 | 0 | 0 | 0 | 0 | 0 | 0 | 0 | 0 | 0 | 0 | 0 | 0 | 6 | 3
N#Cc1ccc(Oc2ccc(Nc3ncnc4cc[nH]c34)cc2Cl)cc1 | 17 | 20 | 12 | 8 | 8 | 0 | 17 | 9 | 1 | 8 | 27 | 22 | 8 | 15 | 10 | 0 | 23 | 20 | 17 | 10
Cc1ccc(O)cc1Nc1cc(C(F)(F)F)nc2ccc(-c3ccncc3)cc12 [GW630823] | 5 | 9 | 7 | 0 | 3 | 1 | 6 | 0 | 4 | 0 | 5 | 22 | 14 | 0 | 27 | 13 | 14 | 7 | 4 | 0
CSc1nn2c(=O)cc(N3CCOCC3)nc2n1Cc1cccc(Cl)c1Cl [GSK2347225] | 21 | 0 | 0 | 9 | 0 | 44 | 13 | 6 | 17 | 17 | 15 | 30 | 24 | 0 | 0 | 0 | 11 | 17 | 9 | 1
Fc1ccc(Nc2nccc(-c3c(-c4ccc(Cl)cc4)nn4ncccc34)n2)cc1F [GW829058] | 23 | 0 | 0 | 48 | 17 | 9 | 19 | 13 | 15 | 9 | 5 | 12 | 8 | 14 | 40 | 1 | 32 | 7 | 14 | 3
c1ccc(-c2ccc3c(-c4ccnc(Nc5ccc6c(c5)OCCO6)n4)cnn3n2)cc1 [GW818941] | 0 | 0 | 92.7 | 0 | 6 | 23 | 0 | 18 | 0 | 15 | 10 | 23 | 31 | 18 | 36 | 36 | 9 | 32 | 28 | 11
O=C(NCCCN1CCCC1=O)c1cnc(NCc2cc(Cl)ccc2Cl)nc1NC1CCNCC1 | 0 | 0 | 17 | 0 | 0 | 0 | 0 | 11 | 14 | 0 | 0 | 1 | 0 | 0 | 0 | 7 | 0 | 6 | 0 | 0
Fc1cccc(COc2ccc(Nc3ncnc4sc(-c5ccc[nH]5)cc34)cc2Cl)c1 [GW707818] | 51 | 6 | 0 | 10 | 0 | 12 | 0 | 0 | 0 | 6 | 12 | 3 | 22 | 7 | 0 | 3 | 0 | 45 | 4 | 0

From publication PMC5540273 (PLoS ONE, 2017)
